Laboratory results from PubChem BioAssay (NCATS).
Records with an inconclusive call do not appear. Active and inactive are the calls of the source. Unless noted, calls come from the whole dose curve; as a rule, active = well fitted curve in either direction with a large enough effect (not every such curve was filed as active); inconclusive = small, poorly fitted or top-dose-only effect, or another doubt; inactive = flat fitted curve, though single readings scatter.

Experiments:
[1] = target: Lysosomal acid glucosylceramidase (Homo sapiens) (UniProt P04062); assay: Glucocerebrosidase-p2 (AID 348; in the data active = potency below about 10 µM; note: potency is the fitted concentration of half-maximal effect); details: purified GBA, blue fluorogenic substrate, 40 min
Method in brief: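 Normal human glucocerebrosidase (0.2 nM) with blue fluorogenic substrate (80 uM final) in citrate/phosphate pH 5.9 with 10mM sodium taurocholate, 0.01% tween-20; 40 min RT, NaOH/glycine stop; fluorescence Ex 365/Em 440; AC50 from a titration from 0.6 nM upwards.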

[2] = AP1 Signaling Pathway (AID 357); details: ME-180 AP-1-bla reporter, EGF-induced, beta-lactamase ratio, 5 h; at 7.69 µM (top of the series) unless noted;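 note: ME-180 reporter cells stimulated with EGF at its EC50 level; % is set by controls: 0 for no effect and ±100 for the full control effect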
Method in brief: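 Titration-series screen for positive or negative modulators of EC50 EGF-induced signaling in ME-180 cells carrying an AP-1-driven beta-lactamase reporter. After 5 hours at 37 degrees Celsius, CCF4 460nm/530nm emission ratio gave %Activity; AC50 values derived.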

[3] = NFAT Signaling Pathway (AID 444); details: Jurkat NFAT-bla M1, carbachol, beta-lactamase ratio, 5 h; at 7.69 µM (top of the series) unless noted;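 note: carbachol stimulus at about its EC50 of 1 µM final; % is set by controls: 0 for no effect and ±100 for the full control effect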
Method in brief: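 Read-out: CCF4 FRET ratio (460 nm/530 nm) after 1 h RT dye loading, used for %activity and AC50 from titration series. Cells: Jurkat NFAT-β-lactamase/M1 line, treated with compound plus 1 uM carbachol for 5 h, 37 °C.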

[4] = Stat Signaling Pathway (AID 446); details: ME-180 (cervical carcinoma) SIE beta-lactamase reporter, IL-6 stimulated, 5 h; at 7.69 µM (top of the series) unless noted;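 note: ME-180 cervical cancer cells given 40 pM IL-6 alongside compound; SIE-controlled beta-lactamase reporter measured as 460/530 nm FRET emission ratio; % is set by controls: 0 for no effect and ±100 for the full control effect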
Method in brief: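 FRET read-out (405 nm excitation, 460/530 nm emission) of a beta-lactamase reporter under a STAT-inducible element in ME-180 cervical carcinoma cells. Cells with compound receive 40 pM IL-6 for 5 h. Values are normalised to AC90 stimulation and AC90 JAK-inhibitor controls.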

[5] = target: Glucocorticoid receptor (Homo sapiens) (UniProt P04150); assay: GR-EFC Redistribution (AID 451; calls by dose curve; note: potency is the fitted concentration of half-maximal effect); details: CHO-K1 GR-EFC translocation, beta-gal luminescence, 2 h
Method in brief: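 Translocation of GR-ED fusion to nuclear EA restores b-gal, read by luminescence after 1 h room-temperature detection. Engineered CHO-K1 biosensor cells, 1,000/well, exposed 2 h at 37 C to titrations up to 46 uM final.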

[6] = target: Mitogen-activated protein kinase 10 (Mus musculus) (UniProt Q61831); assay: JNK3 AlphaScreen Assay (AID 530); details: JNK3 lysate, c-Jun phosphorylation; series mostly up to 11.4 µM;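 note: kinase came from lysate of stimulated human HepG2 cells; signal reports phosphorylation of biotinylated GST-cJun 1-79 at Ser73 with 10 µM ATP; % is set by controls: 0 for no effect and ±100 for the full control effect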
Method in brief: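 qHTS titrations with 15 min compound pre-incubation before adding ATP (10 uM final). Read-out: AlphaScreen of Ser73-phosphorylated biotin-GST-cJun using HepG2 lysate JNK3 activated by IL-1β and TNFα.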

[7] = target: 3',5'-cyclic-AMP phosphodiesterase 4B (Homo sapiens) (UniProt Q07343); assay: qHTS Assay for Inhibitors of PDE-IV (AID 607; active = well fitted activation curve with a large enough effect in the main read-out, with a control signal flat, not every such curve was filed as active; note: % of control where 0% means no effect); details: HEK293 ACTOne CNG channel cells, membrane potential fluorescence; series mostly up to 22.9 µM
Method in brief: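 Cell-based read-out of cAMP via a modified cyclic nucleotide-gated channel and membrane potential dye (535/590 nm) in HEK293 cells expressing PDE4 endogenously. Compounds tested up to 22.9 uM final; 100 uM RO 20-1724 reference.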

Lysosomal acid glucosylceramidase (Homo sapiens), sequence (P04062 whole entry, looked up): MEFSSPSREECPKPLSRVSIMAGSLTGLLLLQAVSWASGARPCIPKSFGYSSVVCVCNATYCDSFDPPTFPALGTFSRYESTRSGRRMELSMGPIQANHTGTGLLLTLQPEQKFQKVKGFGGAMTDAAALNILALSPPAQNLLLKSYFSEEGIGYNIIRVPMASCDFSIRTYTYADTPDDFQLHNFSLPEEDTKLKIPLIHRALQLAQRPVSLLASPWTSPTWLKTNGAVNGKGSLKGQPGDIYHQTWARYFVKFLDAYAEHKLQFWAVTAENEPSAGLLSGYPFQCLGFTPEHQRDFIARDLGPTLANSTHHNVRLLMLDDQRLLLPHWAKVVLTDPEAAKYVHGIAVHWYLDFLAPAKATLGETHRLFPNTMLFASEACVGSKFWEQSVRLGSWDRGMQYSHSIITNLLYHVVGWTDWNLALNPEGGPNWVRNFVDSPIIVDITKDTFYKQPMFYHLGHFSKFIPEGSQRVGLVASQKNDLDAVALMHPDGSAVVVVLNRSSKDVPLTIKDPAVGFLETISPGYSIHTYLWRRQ
3',5'-cyclic-AMP phosphodiesterase 4B (Homo sapiens), sequence (Q07343 whole entry, looked up): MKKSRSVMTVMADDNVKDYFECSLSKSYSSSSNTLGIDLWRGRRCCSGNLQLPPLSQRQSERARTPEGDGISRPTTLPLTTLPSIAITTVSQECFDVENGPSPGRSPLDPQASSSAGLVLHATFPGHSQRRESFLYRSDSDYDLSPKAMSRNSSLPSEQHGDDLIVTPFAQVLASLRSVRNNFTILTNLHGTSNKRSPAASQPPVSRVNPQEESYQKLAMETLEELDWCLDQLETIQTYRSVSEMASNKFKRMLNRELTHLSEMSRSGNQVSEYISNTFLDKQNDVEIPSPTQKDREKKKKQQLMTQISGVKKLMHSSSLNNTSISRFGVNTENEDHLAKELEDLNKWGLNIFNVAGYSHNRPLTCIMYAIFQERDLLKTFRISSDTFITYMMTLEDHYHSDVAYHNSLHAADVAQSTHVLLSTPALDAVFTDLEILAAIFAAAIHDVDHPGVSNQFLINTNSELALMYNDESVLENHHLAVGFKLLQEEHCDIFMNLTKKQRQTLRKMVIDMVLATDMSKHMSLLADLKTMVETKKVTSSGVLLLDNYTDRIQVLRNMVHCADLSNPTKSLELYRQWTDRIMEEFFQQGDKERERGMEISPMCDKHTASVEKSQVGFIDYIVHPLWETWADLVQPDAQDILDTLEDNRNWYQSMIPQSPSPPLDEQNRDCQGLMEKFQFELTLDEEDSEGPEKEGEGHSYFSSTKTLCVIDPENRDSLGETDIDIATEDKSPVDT
Glucocorticoid receptor (Homo sapiens), sequence (P04150 whole entry, looked up, the tested form may be a part): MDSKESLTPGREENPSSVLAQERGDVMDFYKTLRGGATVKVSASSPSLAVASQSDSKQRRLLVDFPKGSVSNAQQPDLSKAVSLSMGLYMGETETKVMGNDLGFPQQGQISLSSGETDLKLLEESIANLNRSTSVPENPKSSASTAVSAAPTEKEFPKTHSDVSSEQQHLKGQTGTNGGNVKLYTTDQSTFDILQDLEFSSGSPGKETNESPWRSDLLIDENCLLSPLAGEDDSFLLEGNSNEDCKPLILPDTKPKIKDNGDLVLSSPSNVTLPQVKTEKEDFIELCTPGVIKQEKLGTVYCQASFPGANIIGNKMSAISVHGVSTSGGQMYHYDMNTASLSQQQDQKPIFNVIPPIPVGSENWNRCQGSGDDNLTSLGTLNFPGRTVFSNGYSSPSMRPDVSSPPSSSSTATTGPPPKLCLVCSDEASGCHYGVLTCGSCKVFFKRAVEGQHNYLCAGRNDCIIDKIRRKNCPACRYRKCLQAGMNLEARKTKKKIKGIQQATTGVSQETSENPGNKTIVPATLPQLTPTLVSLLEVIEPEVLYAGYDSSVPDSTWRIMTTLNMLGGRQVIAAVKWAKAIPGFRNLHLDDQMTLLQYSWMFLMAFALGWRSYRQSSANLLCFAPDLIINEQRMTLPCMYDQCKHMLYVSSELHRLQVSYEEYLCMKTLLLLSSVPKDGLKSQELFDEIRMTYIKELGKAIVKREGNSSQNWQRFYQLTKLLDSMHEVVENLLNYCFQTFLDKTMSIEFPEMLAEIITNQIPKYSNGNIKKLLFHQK

O=C(O)CSc1ccc([N+](=O)[O-])cc1[N+](=O)[O-]
inactive: Potency [1] > 11.4 µM | activity change, negative = inhibition [2] 10.9% | activity change, negative = inhibition [3] -3.03% | activity, negative = inhibition [4] 9.83% | Potency [5] > 9.22 µM | Potency [6] | Potency [7]

O=C(O)CN(CCN(CC(=O)O)CC(=O)O)CC(=O)O.[Cu]
inactive: Potency [1] > 11.4 µM | activity change, negative = inhibition [2] -4.33% | activity change, negative = inhibition [3] 0.389% | activity, negative = inhibition [4] 6.67% | Potency [6] | Potency [7]
